Source: PubChem BioAssay
hgDAF-12 ag: hgDAF-12 agonism, primary luciferase screen | activation, % at 6.8 µM | 1.8% of 370,000 active | HEK293 GAL4-hgDAF12 UAS-luciferase reporter, agonist luminescence; normalized to butyrate control;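 active = activation above a cutoff set at the mean of all screened compounds plus 3 SD, cut at about 10% in these data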
hcDAF-12 act: activators of H. contortus DAF-12 nuclear receptor. HEK293 hcDAF-12 lit1-tk-luc reporter, luminescence; 0% DMSO, 100% Δ7-dafachronic acid. activation, % at 6.8 µM. 1.4% of 370,000 active;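 active = activation above the mean of all tested compounds plus 3 SD, cut at about 5.5% in these data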
DAX1 inh-1: DAX1 (NR0B1) inhibition, primary screen. 1.1% of 370,000 active. AID 652010. HEK293T StAR-luciferase reporter, SF-1/DAX-1 repression relief. inhibition, % at 6.8 µM;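 active = inhibition above the mean over all tested compounds plus 3 SD, cut at about 3.6% in these data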;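 also: higher inhibition means more luminescence from relief of DAX-1 repression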
DAX1 inh-2: NR0B1 (DAX1) inhibition; P51843; HEK293 Gal4-DAX1 luciferase reporter, luminescence; inhibition, % at 6.75 µM; 0.99% of 340,000 active;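 active = inhibition above the mean over all tested compounds plus 3 SD, cut at about 4.2% in these data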;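 also: inhibition shows as a rise in luminescence from relieved DAX1 repression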
Target sequence (P51843 207-470 limits assumed): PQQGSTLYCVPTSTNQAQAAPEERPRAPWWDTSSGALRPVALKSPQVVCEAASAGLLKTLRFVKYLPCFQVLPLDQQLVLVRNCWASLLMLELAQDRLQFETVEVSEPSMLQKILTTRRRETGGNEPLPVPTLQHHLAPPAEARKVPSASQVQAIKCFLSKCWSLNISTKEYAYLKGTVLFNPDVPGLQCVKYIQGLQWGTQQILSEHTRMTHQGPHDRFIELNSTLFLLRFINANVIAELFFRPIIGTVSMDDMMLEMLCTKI
SMARCA2 activ: activators of SMARCA2 function; MG213 cells, MMTV-luciferase reporter, dexamethasone, overnight; activation, % at 9.1 µM; 1% of 370,000 active; AID 652017; in the data active = activation above about 7.8%
ssDAF-12 act: S. stercoralis DAF-12 activation, primary screen. HEK293 ssDAF-12/GRIP1 lit1-tk-luc reporter, luminescence; % of 3 µM dafachronic acid response. activation, % at 6.8 µM. 1% of 370,000 active. AID 652126;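 active = activation above the mean over all tested compounds plus 3 SD, cut at about 0.9% in these data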
Each line names hits and unclear results; the compound was inactive in the other large screens. Hits are enriched below; roughly 4.8% of the tested compounds scored in any of these assays.

CN(CC(=O)Nc1ccc(F)cc1)C(=O)COC(=O)CN1C(=O)NC2(CCCC2)C1=O	hcDAF-12 act 5.8
O=C(C1=NOC2(C1)C(=O)N(Cc1ccccc1)c1ccccc12)N1CCOCC1 (stereo not drawn)	none (no result: DAX1 inh-2)
Cc1noc(C)c1COc1ccccc1C(=O)NCCc1ccc(Cl)cc1	none
COc1ccccc1NC(=O)C1CCCN1C(=O)NC1CCCCC1 (stereo not drawn)	none
C=CCn1c(SCC(C)=O)nc2scc(-c3ccc(C)o3)c2c1=O	DAX1 inh-2 4.7
COc1cc(C(=O)OC2CC3CCC2(C)C3(C)C)ccc1OC(C)=O (stereo not drawn)	DAX1 inh-2 4.7
CCc1ccc(C(=O)/C=C/c2cnn(C)c2C)s1	hgDAF-12 ag 12, DAX1 inh-2 5.2
O=C(COc1ccc(S(=O)(=O)N2CCCC2)cc1)NCc1ccco1	none (no result: hgDAF-12 ag, hcDAF-12 act, DAX1 inh-1, SMARCA2 activ, ssDAF-12 act)
COc1ccccc1C(=O)NCC(=O)NCCC(c1ccccc1)c1ccccc1	none
CCc1ccc(OCc2n[nH]c(=S)n2C(C)CCCC(C)C)cc1 (stereo not drawn)	none
CC/C(C)=N/Nc1nc(-c2cc3cccc(OC)c3oc2=O)cs1	hgDAF-12 ag 12.4 (no result: DAX1 inh-2)
CC1C(=O)c2ccccc2CC1C(=O)O (stereo not drawn)	none
COc1ccccc1C(CNC(=O)c1ccc(NS(=O)(=O)c2ccc3c(c2)OCCO3)cc1)N(C)C (stereo not drawn)	none
CCc1cc(=O)oc2cc(OC(C)C(=O)NCC3CCC(C(=O)O)CC3)c(Cl)cc12 (stereo not drawn)	DAX1 inh-2 5.9
COC(=O)[C@H](CC(C)C)N(Cc1cn(Cc2ccccc2)nn1)S(=O)(=O)c1ccccc1Br	none (no result: DAX1 inh-2)
CCOC(=O)Nc1cccc2ccccc12	none
Cc1ccc(S(=O)(=O)N2CCOCC2)cc1NC(=O)CSCc1c(C)noc1C	DAX1 inh-1 3.6
CC(C)(C)C(=O)Nc1nc2c(s1)CN(Cc1ccccc1)CC2	hgDAF-12 ag 10.6
COc1ccc(NC(=O)C[C@H]2C(=O)N(c3ccccc3)C[C@@H]2C)cc1	none
CCc1nnc(NC(=O)c2cccc(OC)c2)s1	DAX1 inh-1 3.9
Cc1cccc(C)c1OCC(=O)Nc1cccc(C(=O)O)c1	DAX1 inh-1 3.8, SMARCA2 activ 7.9
CCCc1cc(=O)oc2cc(OCC(=O)Nc3ccccn3)ccc12	DAX1 inh-1 4.0
COc1cc(NC(=O)CCCNC(=O)Cn2cnc3sc(C)c(C)c3c2=O)cc(OC)c1OC	none
COc1ccc(C(=O)CC(=O)c2ccccc2)cc1	hgDAF-12 ag 11.0 (no result: DAX1 inh-2)
CN(c1ccc(NC(=O)Cc2c[nH]c3ccccc23)cc1)c1ccccn1	none (no result: DAX1 inh-2)
Cc1ccc(S(=O)(=O)Nc2nc(C)cc(NCCN)n2)cc1	DAX1 inh-2 4.7
O=C(O)c1cccc(C(=O)O)c1S(=O)Cc1ccccc1 (stereo not drawn)	none (no result: DAX1 inh-2)
C[C@H](CO)N1C[C@H](C)[C@H](CN(C)C(=O)c2ccc3ccn(C)c3c2)OCc2cnnn2CCCC1=O	none
Nn1c(SCc2c(F)cccc2F)nnc1-c1ccccn1	DAX1 inh-2 24.5
NC(=S)N=Nc1c(O)n(CC(=O)Nc2ccccc2)c2ccccc12	none
O=C(Cn1cnc2ccccc2c1=O)Nc1nnc(SCc2ccc(Cl)cc2)s1	none
COc1cc(/C=N/Nc2ccccn2)ccc1OCC(C)C	hgDAF-12 ag 11
COc1ccc(C(CNC(=O)c2ccc(NS(=O)(=O)c3ccc(F)c(C)c3)cc2)N2CCCC2)cc1 (stereo not drawn)	none
CCS(=O)(=O)N1CCN(Cc2ccccc2OC)CC1	ssDAF-12 act 1.2
Cn1cc(CNCc2cn(C)nc2-c2ccc(C3CCCCC3)cc2)cn1	none
C(#Cc1ccc2c(c1)COc1c3ccccc3nn1-2)c1ccccc1	none
CCN(CC(=O)Nc1c(F)cccc1F)C(=O)c1cc(C)nc2ccccc12	ssDAF-12 act 1.0
CCSc1nsc(NC(=O)Nc2ccccc2Cl)n1	hgDAF-12 ag 11
COc1ccc(Cc2nnc(-c3cccc(C)c3)o2)cc1OC	none (no result: hgDAF-12 ag, hcDAF-12 act, DAX1 inh-1, SMARCA2 activ, ssDAF-12 act)
C=CCn1c(SCc2c(Cl)cccc2Cl)nnc1-c1cccc(C)c1	none (no result: DAX1 inh-2)
c1ccc(-c2nn[nH]n2)cc1	none
O=c1oc2ccccc2c(N2CCCCC2)c1[N+](=O)[O-]	none
CCN(CCC(=O)Nc1cc(OC)ccc1OC)Cc1ccccc1	none (no result: DAX1 inh-2)
O=C(Cc1cccc2ccccc12)Nc1ccc(Br)cc1C(=O)O	DAX1 inh-2 5.6
CCCCNC(=O)c1onc(CSc2ccccn2)c1C(=O)NCCCC	none
COc1ccc(O)cc1	DAX1 inh-2 4.5
CN(C)S(=O)(=O)c1ccc(S(=O)(=O)N2CCN(CCC#N)CC2)cc1	DAX1 inh-2 6.2
CCCn1c(-c2ccc[nH]c2=O)nc2cc(C)c(C)cc21	DAX1 inh-2 4.4, ssDAF-12 act 1.1
Cc1ccccc1NC(=O)Cc1nc(COC(=O)c2nccnc2N)cs1	none
Cc1cc2ccccc2n1CCNC(=O)Cc1ccccc1	none
O=C(O)C1(c2ccccc2)CCN(S(=O)(=O)c2ccccc2)CC1	ssDAF-12 act 1.0
Cc1ccc(-c2nnc(SCC(=O)Nc3ccc(-c4nc5ccc(C)cc5s4)cc3)n2Cc2ccco2)cc1	hgDAF-12 ag 11 (no result: DAX1 inh-2)
CN1N=C2c3ccccc3CCC2C1c1ccc(F)cc1 (stereo not drawn)	none (no result: DAX1 inh-2)
CN(C)C1=NCCN1CCCC1CCCC1	none
O=C(CCNC(=O)c1ccccc1Cl)Nc1nc2ccccc2s1	hcDAF-12 act 6.4
COc1cccc(C(=O)C[n+]2ccccc2/C=N/O)c1	ssDAF-12 act 1.2
Cc1nccnc1Sc1ccccc1	ssDAF-12 act 2.0
Cc1csc(NC(=O)c2ccc(C)o2)n1	hgDAF-12 ag 12
Cc1ccc(C(=O)NC(=S)Nc2cccnc2Cl)cc1	hgDAF-12 ag 12
Cc1ccc(S(=O)(=O)N2C[C@H]3C(=O)C[C@@H](c4cccc(C)c4)N(S(=O)(=O)c4ccc(C)cc4)[C@H]3C[C@H]2c2ccccc2)cc1	none (no result: DAX1 inh-2)
CC1CCC(NC(=O)c2ccc(S(C)(=O)=O)cc2)CC1 (stereo not drawn)	ssDAF-12 act 6.4
CCCCn1c(=O)c(CCC(=O)OCC(=O)Nc2cccc3ccccc23)nc2ccccc21	ssDAF-12 act 1.6
CC(=O)Nc1ccc(C(=O)Nc2ccc3c(c2)OCO3)cc1	none
O=C(NCc1ccc(F)cc1)C1CCCN1S(=O)(=O)c1cccc2nsnc12 (stereo not drawn)	none
Cc1c(C(=O)O)[nH]c2ccc([N+](=O)[O-])cc12	hcDAF-12 act 6.2 (no result: DAX1 inh-2)
CN(C)CCCNC(=O)C[C@H]1C[C@H](C(=O)N2CCOCC2)[C@@]2(C)c3[nH]c4cc(CCC(=O)N(C)C)ccc4c3CCN2C1=O	none
Cc1cc(C(=O)Nc2ccc3c(c2)OCCO3)co1	hcDAF-12 act 6.1, DAX1 inh-1 4.1
